Experimental data reported in PubChem BioAssay AID1159580 (chemical genetic matrix, 2015).
Several values for one entry are separate records, joined by “and”; a condition that tells them apart may be missing. Equal entries are not always repeated. The campaign covered roughly 5,500 compounds. About 2,000 (36%) were called active. Another 18% or so got no clear call; they are omitted. Rule as the data show it: active = normalized growth mostly below about 0.91 (no sharp cut-off); inconclusive = no clear call, values can overlap the other calls; inactive = mostly above about 0.92. Some of the results follow.

Experiment: chemical genetic growth profiling, strain panel (AID 1159580);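 also: tested at 20 µM; growth read once vehicle control cultures reached saturation at 30 °C; 1 = growth at the plate median or of vehicle wells; lower values mean less growth of the strain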
Conditions: growth OD

Measured: normalized growth

CN1C(C(=O)Nc2ccccn2)=C(O)c2ccccc2S1(=O)=O
active: S. cerevisiae deletion strains, locus YKL068W, stronger effect = lower value 0.925 | S. cerevisiae deletion strains, locus YLL026W, stronger effect = lower value 0.93 | S. cerevisiae deletion strains, locus YMR205C, strain PFK2, stronger effect = lower value 0.781 | S. cerevisiae deletion strains, locus YNL071W, strain lat1, stronger effect = lower value 0.786 | S. cerevisiae deletion strains, locus YNL248C, strain rpa49, stronger effect = lower value 1.26 [resistant] | S. cerevisiae deletion strains, locus YNL271C, strain bni1, stronger effect = lower value 0.911 | S. cerevisiae deletion strains, locus YNL307C, strain MCK1, stronger effect = lower value 0.82 | S. cerevisiae deletion strains, locus YPR163C, strain tif3, stronger effect = lower value 0.885
inactive: S. cerevisiae deletion strains, locus YKL009W, strain mrt4, stronger effect = lower value 0.963 | S. cerevisiae deletion strains, locus YKL085W, strain MDH1 (second series), stronger effect = lower value 0.935 | S. cerevisiae deletion strains, locus YKL085W, strain MDH1, stronger effect = lower value 0.935 | S. cerevisiae deletion strains, locus YKL160W, strain elf1, stronger effect = lower value 0.933 | S. cerevisiae deletion strains, locus YKL190W, strain CNB1, stronger effect = lower value 1.01 | S. cerevisiae deletion strains, locus YKR001C, strain vps1, stronger effect = lower value 0.969 | S. cerevisiae deletion strains, locus YKR026C, strain gcn3, stronger effect = lower value 0.958 | S. cerevisiae deletion strains, locus YKR091W, strain srl3, stronger effect = lower value 0.968 | S. cerevisiae deletion strains, locus YLL001W, strain dnm1, stronger effect = lower value 0.963 | S. cerevisiae deletion strains, locus YLL041C, strain sdh2, stronger effect = lower value 0.953 | S. cerevisiae deletion strains, locus YLR027C, strain aat2, stronger effect = lower value 0.932 | S. cerevisiae deletion strains, locus YLR039C, strain RIC1, stronger effect = lower value 0.984 | S. cerevisiae deletion strains, locus YLR058C, strain SHM2, stronger effect = lower value 0.982 | S. cerevisiae deletion strains, locus YLR102C, strain apc9, stronger effect = lower value 0.946 | S. cerevisiae deletion strains, locus YLR113W, strain HOG1, stronger effect = lower value 0.934 | S. cerevisiae deletion strains, locus YLR221C, strain rsa3, stronger effect = lower value 0.925 | S. cerevisiae deletion strains, locus YLR258W, strain gsy2, stronger effect = lower value 0.95 | S. cerevisiae deletion strains, locus YLR262C, strain YPT6 (second series), stronger effect = lower value 0.919 | S. cerevisiae deletion strains, locus YLR262C, strain YPT6, stronger effect = lower value 0.998 | S. cerevisiae deletion strains, locus YLR268W, strain sec22, stronger effect = lower value 0.921 | S. cerevisiae deletion strains, locus YLR320W, strain mms22, stronger effect = lower value 0.881 | S. cerevisiae deletion strains, locus YLR330W, strain CHS5, stronger effect = lower value 0.967 | S. cerevisiae deletion strains, locus YLR342W, strain FKS1 (second series), stronger effect = lower value 0.94 | S. cerevisiae deletion strains, locus YLR342W, strain FKS1, stronger effect = lower value 0.931 | S. cerevisiae deletion strains, locus YLR357W, strain rsc2, stronger effect = lower value 1 | S. cerevisiae deletion strains, locus YLR370C, strain arc18, stronger effect = lower value 0.985 | S. cerevisiae deletion strains, locus YLR371W, strain rom2, stronger effect = lower value 0.95 | S. cerevisiae deletion strains, locus YLR384C, strain iki3, stronger effect = lower value 0.961 | S. cerevisiae deletion strains, locus YLR418C, strain cdc73, stronger effect = lower value 0.905 | S. cerevisiae deletion strains, locus YML016C, strain PPZ1, stronger effect = lower value 0.965 | S. cerevisiae deletion strains, locus YML032C, strain rad52, stronger effect = lower value 0.954 | S. cerevisiae deletion strains, locus YML120C, strain ndi1, stronger effect = lower value 0.95 | S. cerevisiae deletion strains, locus YML124C, strain tub3, stronger effect = lower value 0.95 | S. cerevisiae deletion strains, locus YMR058W, strain fet3, stronger effect = lower value 0.961 | S. cerevisiae deletion strains, locus YMR078C, strain ctf18, stronger effect = lower value 0.926 | S. cerevisiae deletion strains, locus YMR125W, strain sto1, stronger effect = lower value 0.985 | S. cerevisiae deletion strains, locus YMR129W, stronger effect = lower value 0.935 | S. cerevisiae deletion strains, locus YMR223W, strain ubp8, stronger effect = lower value 0.97 | S. cerevisiae deletion strains, locus YMR231W, strain pep5, stronger effect = lower value 0.97 | S. cerevisiae deletion strains, locus YMR263W, strain SAP30, stronger effect = lower value 0.996 | S. cerevisiae deletion strains, locus YMR307W, strain GAS1, stronger effect = lower value 0.836 and 1 | S. cerevisiae deletion strains, locus YNL067W, strain RPL9B, stronger effect = lower value 1 | S. cerevisiae deletion strains, locus YNL128W, strain TEP1, stronger effect = lower value 1.02 | S. cerevisiae deletion strains, locus YNL153C, strain GIM3, stronger effect = lower value 0.984 | S. cerevisiae deletion strains, locus YNL175C, strain NOP13, stronger effect = lower value 0.971 | S. cerevisiae deletion strains, locus YNL183C, strain NPR1, stronger effect = lower value 0.919 | S. cerevisiae deletion strains, locus YNL197C, strain WHI3, stronger effect = lower value 0.97 | S. cerevisiae deletion strains, locus YNL209W, strain ssb2, stronger effect = lower value 0.982 | S. cerevisiae deletion strains, locus YNL224C, strain SQS1, stronger effect = lower value 0.968 | S. cerevisiae deletion strains, locus YNL233W, strain BNI4, stronger effect = lower value 0.993 | S. cerevisiae deletion strains, locus YNL250W, strain rad50, stronger effect = lower value 0.923 | S. cerevisiae deletion strains, locus YNL298W, strain CLA4, stronger effect = lower value 0.935 | S. cerevisiae deletion strains, locus YNL322C, strain KRE1 (second series), stronger effect = lower value 0.943 | S. cerevisiae deletion strains, locus YNL322C, strain KRE1, stronger effect = lower value 0.973 and 1 | S. cerevisiae deletion strains, locus YNR049C, strain mso1, stronger effect = lower value 0.964 | S. cerevisiae deletion strains, locus YNR052C, strain pop2, stronger effect = lower value 0.965 | S. cerevisiae deletion strains, locus YOL006C, strain TOP1, stronger effect = lower value 0.999 | S. cerevisiae deletion strains, locus YOL012C, strain htz1 0.613 | S. cerevisiae deletion strains, locus YOL147C, strain pex11, stronger effect = lower value 0.944 | S. cerevisiae deletion strains, locus YOR001W, strain rrp6, stronger effect = lower value 0.92 | S. cerevisiae deletion strains, locus YOR061W, strain CKA2, stronger effect = lower value 0.976 | S. cerevisiae deletion strains, locus YOR069W, strain VPS5, stronger effect = lower value 0.966 | S. cerevisiae deletion strains, locus YOR070C, strain gyp1, stronger effect = lower value 0.973 | S. cerevisiae deletion strains, locus YOR080W, strain dia2, stronger effect = lower value 0.978 | S. cerevisiae deletion strains, locus YOR083W, strain WHI5 (second series), stronger effect = lower value 0.99 | S. cerevisiae deletion strains, locus YOR083W, strain WHI5, stronger effect = lower value 0.946 | S. cerevisiae deletion strains, locus YOR106W, strain vam3, stronger effect = lower value 0.965 | S. cerevisiae deletion strains, locus YOR136W, strain idh2, stronger effect = lower value 0.988 | S. cerevisiae deletion strains, locus YOR144C, strain elg1, stronger effect = lower value 0.953 | S. cerevisiae deletion strains, locus YOR184W, strain ser1, stronger effect = lower value 0.961 | S. cerevisiae deletion strains, locus YOR231W, strain MKK1, stronger effect = lower value 0.945 | S. cerevisiae deletion strains, locus YOR265W, strain rbl2, stronger effect = lower value 0.967 | S. cerevisiae deletion strains, locus YOR270C, strain vph1, stronger effect = lower value 0.954 | S. cerevisiae deletion strains, locus YOR290C, strain snf2, stronger effect = lower value 0.971 | S. cerevisiae deletion strains, locus YOR316C, strain cot1, stronger effect = lower value 0.95 | S. cerevisiae deletion strains, locus YPL051W, strain arl3, stronger effect = lower value 0.961 | S. cerevisiae deletion strains, locus YPL055C, strain LGE1, stronger effect = lower value 0.987 | S. cerevisiae deletion strains, locus YPL078C, strain atp4, stronger effect = lower value 0.95 | S. cerevisiae deletion strains, locus YPL106C, strain sse1, stronger effect = lower value 0.989 | S. cerevisiae deletion strains, locus YPL240C, strain hsp82, stronger effect = lower value 0.953 | S. cerevisiae deletion strains, locus YPL241C, strain CIN2, stronger effect = lower value 0.967 | S. cerevisiae deletion strains, locus YPL256C, strain CLN2, stronger effect = lower value 0.907 | S. cerevisiae deletion strains, locus YPR119W, strain clb2, stronger effect = lower value 0.931 | S. cerevisiae deletion strains, locus YPR141C, strain kar3, stronger effect = lower value 0.923 | S. cerevisiae deletion strains, locus YPR167C, strain met16, stronger effect = lower value 0.962 | S. cerevisiae deletion strains, strain wtn01, stronger effect = lower value 0.961 | S. cerevisiae strains, strain wild type, stronger effect = lower value 0.984
